Experimental data from PubChem BioAssay AID504332 (National Center for Advancing Translational Sciences (NCATS), 2011).
Screen size: about 350,000 compounds; about 31,000 (8.9%) were called active. Not shown: some 15% with an inconclusive outcome. The list comes from a sample in which actives are over-represented; it also holds similar structures and randomly drawn compounds. Some compounds were tested as several samples or in several runs, with calls that do not always agree. Values without a mark were called inactive. Calls follow the shape of the dose curve; as a rule, active = well fitted inhibition curve with a large enough effect; inconclusive = small, poorly fitted or top-dose-only effect; inactive = no such curve, though single readings can be large or run the other way.

Biological target: Histone-lysine N-methyltransferase EHMT2 (Homo sapiens) (UniProt Q96KQ7)
Test: qHTS Assay for Inhibitors of Histone Lysine Methyltransferase G9a; also: nearly all actives have a fitted effect of over 75% in size
Details: G9a H3K9 monomethylation, AlphaScreen, 2 h; series mostly up to 59 µM; activity, negative = inhibition: at the top concentration
In short: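 Signal arises when biotinylated H3K9 peptide, once monomethylated, bridges streptavidin donor and antibody-captured acceptor beads. Enzyme at 20 nM was preincubated 15 min with test compounds; peptide 500 nM and SAM 20 uM then reacted for 2 h.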
% is scaled to controls: 0 for no effect and ±100 for the full control effect; potency is read from the fitted curve at half-maximal effect.

Sequence of Histone-lysine N-methyltransferase EHMT2 (Homo sapiens) (Q96KQ7 913-1193 limits assumed): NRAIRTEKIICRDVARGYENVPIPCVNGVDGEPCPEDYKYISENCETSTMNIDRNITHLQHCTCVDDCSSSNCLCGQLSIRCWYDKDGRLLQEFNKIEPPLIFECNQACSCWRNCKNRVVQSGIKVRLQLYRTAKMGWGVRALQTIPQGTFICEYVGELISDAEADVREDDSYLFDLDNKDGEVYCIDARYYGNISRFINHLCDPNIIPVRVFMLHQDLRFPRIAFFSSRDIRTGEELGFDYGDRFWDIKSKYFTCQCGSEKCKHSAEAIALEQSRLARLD

Row | Structure (SMILES) | activity, negative = inhibition | Potency
1 | COc1cc(OC)c(NC(=O)N2CC3CCCN3c3ccccc32)cc1Cl (stereo unspecified) |  | 8.91 µM (active)
2 | Cc1c(C)c(C)c(S(=O)(=O)NCCc2ccccn2)c(C)c1C | 11% [at 102 µM] | 
3 | CCN(CC)C(=O)CSc1nc2cc3c(cc2c(=O)n1CCCC(=O)NCc1ccc2c(c1)OCO2)OCO3 | 0.103% | 
4 | FC(F)(F)Oc1ccc(NC(=S)NCc2ccccc2)cc1 | 9.57% [at 102 µM] | 
5 | CCn1c(COc2ccc(OC)cc2)nnc1SCC(=O)Nc1cc(OC)ccc1OC | 7.11% [at 12.7 µM] | 
6 | CCOC(=O)c1c(CNCc2ccccc2F)c2sc(C)cc2n1C | 12% [at 12.7 µM] | 
7 | Cc1cc2c(cc1C)C(c1cccc(OC(C)C)c1)CC(=O)N2 (stereo unspecified) | -3.79% | 
8 | Cc1ccc2cccc(NC(=O)c3cccc4ccccc34)c2n1 | 42.4% | 
9 | O=C(NC1CCCCCC1)c1cccnc1Sc1ccc(Cl)cc1 | 7.32% | 
10 | O=C(Nc1cccc2ccccc12)N1CCN(Cc2ccc3c(c2)OCO3)CC1 | 2.38% [at 12.7 µM] | 
11 | COc1ccccc1S(=O)(=O)NCc1ccc(C(=O)N(C)Cc2ccc(F)cc2)cc1 | 6.01% [at 2.33 µM] | 
12 | COc1cccc(N2CC(NS(=O)(=O)c3ccc(Cl)cc3)CC2=O)c1 (stereo unspecified) | -30.1% [at 102 µM] | 
13 | CCOC(=O)C(C)n1cnc2sc(C)c(C)c2c1=O (stereo unspecified) | -9.24% | 
14 | COCCN(CCOC)c1nc(N)c2c(N)nc3c(c2c1C#N)CC(=O)N3Cc1ccc(Cl)cc1 |  | 17.8 µM (active)
15 | CN(CCO)S(=O)(=O)c1ccc2c(c1)C(=O)c1cc(S(=O)(=O)N(C)CCO)ccc1-2 | 6.15% [at 0.501 µM] | 
16 | CCc1ccccc1NC(=O)Cc1ccc(NC(=O)N2CCCCc3ccccc32)cc1 | 0.663% | 
17 | Cc1sc(C2C(C#N)=C(N)N(c3cccc(Cl)c3)C3=C2C(=O)CCC3)cc1CN1CCOCC1 (stereo unspecified) |  | 15.8 µM (active)
18 | CCN(CC(=O)NCc1ccc(Cl)cc1)C(=O)c1c(C)noc1C | -126% [at 12.7 µM] | 
19 | COc1ccc(C)cc1NC(=O)CCCN1C(=O)NC(C)(C)C1=O | 20.4% [at 2.33 µM] | 
20 | O=C(N1CCOCC1)N1CCOCC1 | 9.64% | 

Row | Structure (SMILES) | activity, negative = inhibition | Potency
21 | CN(C)CCn1c2c(c(SCC(=O)Nc3ccccc3C(F)(F)F)nc1=O)CCCC2 | 7.38% [at 0.501 µM] | 
22 | CCOC(=O)c1c(NC(=O)CSc2nnc(C)c(=O)[nH]2)sc2c1CCC2 | -30.7% | 
23 | Cc1cc(C(=O)NNC(=O)c2ccccc2O)c(C)o1 | 72.2% [at 12.7 µM] | 
24 | COc1ccc(C(=O)C2CCCN(Cc3ccc4nonc4c3)C2)c(C)c1 (stereo unspecified) | 88.2% [at 102 µM] | 
25 | O=C(CCNC(=O)c1ccc(Br)cc1)NCC(c1ccco1)N1CCCCC1 (stereo unspecified) | 19.9% [at 12.7 µM] | 
26 | CCOC(=O)c1c(NC(=O)c2ccc(S(=O)(=O)N(C)CC3CCCO3)cc2)sc2c1CC(C)(C)NC2(C)C (stereo unspecified) | 69.6% [at 102 µM] | 
27 | COc1ccc(CCN(C)C(=O)C2CCCN(Cc3ccc(OC)c(OC)c3)C2)cc1OC (stereo unspecified) | -16.1% [at 0.501 µM] | 5.01 µM (active)
28 | Oc1cccc(/C=N/Nc2ccc(Cl)nn2)c1O | 32.7% [at 102 µM] | 
29 | COCc1cc(C(C)=O)ccc1OC | -11.9% [at 12.7 µM] | 
30 | COc1ccc(CNC(=O)c2cc3c(s2)-c2ccccc2OC3)cc1 | -3.7% | 
31 | COc1ccc(Cc2nnc(NC(=O)c3ccc(OC)cc3OC)s2)cc1 | -7.06% [at 0.501 µM] | 
32 | CC(=O)O[C@H]1CC[C@@]2(C)[C@@H](CC[C@@H]3[C@@H]2CC[C@]2(C)[C@@H](C(C)(C)O)C[C@@H]32)C1 | -7.36% [at 2.33 µM] | 
33 | O=C1CSC2(C(=O)N(Cc3ccccc3)c3ccccc32)N1c1cccc(F)c1 (stereo unspecified) | -26.1% | 
34 | CCOc1ccc(N(CC)C(=O)C2CCN(S(=O)(=O)c3cccc4nonc34)CC2)cc1 | -6.23% | 
35 | CCC(C(=O)Nc1cccc(-c2nc3cccnc3s2)c1C)c1ccccc1 (stereo unspecified) | 8.59% | 
36 | CCC(CC)c1nnc(NS(=O)(=O)Cc2ccccc2)s1 |  | 5.01 µM (active)
37 | Cc1cccc(NC(=O)Cn2c(C(F)(F)F)nc3ccccc32)c1C | 4.54% | 
38 | Cc1ccc(Cl)cc1N1CCN(C(=O)c2cnc3c(-c4ccc(F)cc4)c(C)nn3c2C)CC1 | 7.75% | 
39 | Cc1cccc(NC(=O)c2sc3nc(N4CCOCC4)c4c(c3c2N)CCCC4)c1 | 6.18% [at 0.501 µM] | 
40 | CCOC(=O)C1CCN(Cc2nnc(-c3cccc(Br)c3)o2)CC1 | -1.61% [at 102 µM] | 

Row | Structure (SMILES) | activity, negative = inhibition | Potency
41 | CC1CN(C2CCN(C(=O)COc3ccccc3)CC2)CC(C)O1 (stereo unspecified) |  | 8.91 µM (active)
42 | Cc1ccc(-c2nnc(Nc3ccc(OCC(N)=O)cc3)c3ccccc23)cc1S(=O)(=O)NCC1CCCO1 (stereo unspecified) | -44.6% | 
43 | CS(=O)(=O)Nc1ccccc1C(=O)OCC(=O)NC1CC1 | 15.6% [at 12.7 µM] | 
44 | CCOc1ccccc1NC(=O)Cn1c2ncccc2c(=O)n1-c1ccc(C)c(C)c1 | 14% | 
45 | CC(=O)c1nc2ccccc2n1Cc1ccccc1 | 4.37% [at 102 µM] | 
46 | Cc1cccn2c(=O)c(/C=C3\SC(=S)N(CC(C)C)C3=O)c(NCCCOC(C)C)nc12 | 17.9% [at 102 µM] | 
47 | O=S(=O)(NCc1ccccc1Br)c1ccccc1Br | 7.86% [at 2.33 µM] | 
48 | O=S(=O)(Nc1ccc(-n2cnnn2)cc1)c1ccc(Cl)cc1 | 13.8% | 
49 | Cc1ccc(Nc2c(-c3ccc(C)cc3)nc3cnccn23)cc1 | -34.4% | 
50 | Cc1cc(-c2ccc(/C=N/n3cnnc3)o2)c([N+](=O)[O-])cc1C |  | 50.1 µM (active)
51 | OCC[C@H]1C[C@H](O)[C@@H](O)[C@]2(Cc3ccccc3CO2)O1 | 12.3% [at 2.33 µM] | 
52 | N#CC1=C(N)Oc2[nH]c(=S)[nH]c(=O)c2C12C(=O)Nc1ccccc12 (stereo unspecified) |  | 35.5 µM (active)
53 | O=C(N/N=C/C=C/c1ccco1)c1cccs1 |  | 12.6 µM (active)
54 | CCOc1ccc(Nc2nc(Cl)nc(N3CCN(c4ccc(OC)cc4)CC3)n2)cc1 |  | 12.6 µM (active)
55 | Cc1ccc(NC(=S)NC2CCCC2)cc1 | 23.8% [at 0.501 µM] | 
56 | CC1(C)CC(=O)c2cnc3nc4ccccc4n3c2C1 |  | 17.8 µM (active)
57 | COc1ccc(CCn2c(=N)c(C(=O)NCC3CCCO3)cc3c(=O)n4cccc(C)c4nc32)cc1OC (stereo unspecified) | -20.3% [at 102 µM] | 
58 | CC1=C/C(=N\OS(=O)(=O)c2ccccc2)C=CC1=O |  | 2.51 µM (active)
59 | O=C(c1cccs1)N1CCN(Cc2ccc3c(c2)OCO3)CC1 |  | 56.2 µM (active)
60 | COc1cc(Cl)c(C)cc1NC(=O)CSc1nnc(-c2cccnc2)n1Cc1ccco1 |  | 39.8 µM (active)
